Consider 8 molecules from PubChem BioAssay (NCI).

Among the test systems are SK-MEL-2 melanoma; EKVX NSCLC; SN12C renal; UO-31 renal; TK-10 renal; ACHN renal; CAKI-1 renal; A498 renal; MOLT-4 leukemia; SR leukemia; RPMI-8226 leukemia; OVCAR-8 ovarian; OVCAR-4 ovarian; SK-OV-3 ovarian; IGROV1 ovarian; OVCAR-3 ovarian; CCRF-CEM leukemia; OVCAR-5 ovarian; HS 578T breast; NCI/ADR-RES ovarian.
Assay in all cases: NCI-60 one-dose screen, 48 h (100 = growth as untreated, 0 = no growth, -100 = all killed)
What all share (details): 10 µM unless noted

Molecules are shown by their SMILES. About 83,000 compounds went through this panel and 20% of them were active in at least one assay; those are over-represented in the sample as a whole.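 Assay: single dose, 48 h. Readout: percent growth (0 = no net growth; negative = cell death). Active: <10.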 Unmarked numbers belong to inactive results. Active and inactive are the calls of the source.

As to `C=C(C=O)C1CCC2(C(=O)O)CCC3(C)C(CCC4C5(C)CCC(O)C(C)(C)C5CCC43C)C12` (stereo unspecified), the growth with SK-MEL-2 melanoma is 30.1%; in the assay with EKVX NSCLC it was 41.9%; in the assay on SN12C renal, 21.5%; with UO-31 renal, -69.3% (active); in the assay on TK-10 renal, 50.5%; in the assay with ACHN renal, -65.4% (active). In addition, the growth was -27.6% (active) in the assay with CAKI-1 renal; 55.2% in the assay on A498 renal; 10.4% with MOLT-4 leukemia; -2.18% (active) in the assay on SR leukemia; -12.7% (active) in the assay on RPMI-8226 leukemia; 16.8% with OVCAR-8 ovarian. Besides, the growth in the assay with OVCAR-4 ovarian is 34.2%; in the assay with SK-OV-3 ovarian, 51%; in the assay on IGROV1 ovarian, 6.56% (active); in the assay with OVCAR-3 ovarian, -86.9% (active).

With `COc1cccc(-c2cnco2)c1OCc1c(C)c(COc2c(OC)cccc2-c2cnco2)c(C)c(COc2c(OC)cccc2-c2cnco2)c1C`, the growth was 60.9% with SK-MEL-2 melanoma; 52.8% in the assay with EKVX NSCLC; 51.4% in the assay with SN12C renal; 30.8% in the assay with UO-31 renal; 28.1% in the assay with TK-10 renal; 29.6% with ACHN renal. For the same molecule, the growth in the assay with CAKI-1 renal was 88.7%; in the assay with A498 renal, -13.6% (active); in the assay with CCRF-CEM leukemia, 94.5%; in the assay on MOLT-4 leukemia it was 91.2%; with RPMI-8226 leukemia, 47.4%; in the assay on OVCAR-8 ovarian, 56.7%. Besides, the growth with OVCAR-5 ovarian is 74.9%; in the assay with OVCAR-4 ovarian it was 7.51% (active); with IGROV1 ovarian it was 80.2%; with OVCAR-3 ovarian, 63.1%; with HS 578T breast it was 30.8%; in the assay on NCI/ADR-RES ovarian, 81.2%.

As to `C=C(C)[C@@H]1CC[C@]2(CNCCO)CC[C@]3(C)[C@H](CC[C@@H]4[C@@]5(C)CCC(N)[C@@](C)(CO)[C@@H]5CC[C@]43C)[C@@H]12` (stereo partly specified), the growth was -19% (active) in the assay with SK-MEL-2 melanoma; 40% with EKVX NSCLC; -11.4% (active) in the assay on SN12C renal; 66.1% in the assay on UO-31 renal; -47.4% (active) in the assay with TK-10 renal; 54.4% in the assay with ACHN renal. Moreover, the growth in the assay with CAKI-1 renal was 71.2%; in the assay on A498 renal it was 78.1%; in the assay with CCRF-CEM leukemia, -38.7% (active); in the assay on RPMI-8226 leukemia it was -45.1% (active); in the assay with OVCAR-5 ovarian it was 63.8%; in the assay with OVCAR-4 ovarian it was 46.2%. The growth in the assay on SK-OV-3 ovarian was 75%; in the assay on IGROV1 ovarian it was 61.6%; in the assay on OVCAR-3 ovarian it was -43.4% (active); in the assay with HS 578T breast, 60.9%; in the assay with NCI/ADR-RES ovarian, 83%.

`CC(C)(C)Nc1c(-c2c3ccccc3cc3ccccc23)nc2ccccn12`: the growth was 77.1% in the assay with SK-MEL-2 melanoma; 70.1% in the assay with EKVX NSCLC; 82.3% in the assay on SN12C renal; 49.8% with UO-31 renal; 76% in the assay with TK-10 renal; 77.8% in the assay on ACHN renal. The growth is 50.1% in the assay with CAKI-1 renal; 88.2% in the assay on A498 renal; 61.7% with CCRF-CEM leukemia; 45.5% in the assay with MOLT-4 leukemia; 55% in the assay on RPMI-8226 leukemia; 67.2% with OVCAR-8 ovarian. For the same molecule, the growth was 78.5% in the assay on OVCAR-5 ovarian; 59.6% with SK-OV-3 ovarian; 64.2% in the assay on IGROV1 ovarian; 72.3% with OVCAR-3 ovarian; 72% with HS 578T breast; 82.9% in the assay on NCI/ADR-RES ovarian.

As for `COc1ccc(/C(C)=C(\c2ccc(Cl)cc2)c2ccc(OCCCN(C)C)cc2)cc1F`, the growth with SK-MEL-2 melanoma was 97.2%; in the assay with EKVX NSCLC it was 85.4%; in the assay with SN12C renal, 76%; in the assay with UO-31 renal, 54.2%; with TK-10 renal, 78.6%; with ACHN renal it was 76.7%. The growth in the assay with CAKI-1 renal was 57.3%; with A498 renal, 80.1%; in the assay with MOLT-4 leukemia, 43.1%; in the assay on SR leukemia, -19.7% (active); with OVCAR-8 ovarian, 71.5%; in the assay with OVCAR-5 ovarian it was 72.6%. Moreover, the growth with OVCAR-4 ovarian was 54.1%; in the assay with SK-OV-3 ovarian it was 81.9%; with IGROV1 ovarian it was 48.5%; with OVCAR-3 ovarian, 63.5%; in the assay with HS 578T breast, 56.3%; with NCI/ADR-RES ovarian it was 77.1%.

With `COc1ccc(Oc2nc(Nc3ccc(N4CCOCC4)nc3)ncc2NC(=O)c2cc(OC)cc(OC)c2)cc1`, the growth in the assay with SK-MEL-2 melanoma was 47.6%; in the assay on EKVX NSCLC, 89.3%; in the assay with SN12C renal, 93.7%; with UO-31 renal, 56.3%; in the assay on TK-10 renal, 83.4%; in the assay with ACHN renal it was 75.1%. The growth is 67.3% in the assay with CAKI-1 renal; 53.7% with A498 renal; 64.2% with CCRF-CEM leukemia; 49% in the assay on RPMI-8226 leukemia; 77.8% with OVCAR-8 ovarian; 105% with OVCAR-5 ovarian. In addition, the growth with OVCAR-4 ovarian is 78.2%; in the assay on SK-OV-3 ovarian, 88.6%; with IGROV1 ovarian, 80%; with OVCAR-3 ovarian, 82.7%; in the assay with HS 578T breast it was 86.8%; in the assay with NCI/ADR-RES ovarian, 76%.

As for `CC1=NN(c2cccc(Cl)c2)C(=O)/C1=C\c1cn(CC(O)CN2CCCCC2)c2ccccc12` (stereo unspecified), the growth is 73.8% with SK-MEL-2 melanoma; 88% in the assay with EKVX NSCLC; 66.3% with SN12C renal; 67% in the assay on UO-31 renal; 71.7% with TK-10 renal; 38.6% with ACHN renal. The growth with CAKI-1 renal is 24%; with A498 renal, 80.2%; with MOLT-4 leukemia, 48.3%; in the assay on SR leukemia it was -8.32% (active); with RPMI-8226 leukemia it was 34.8%; with OVCAR-8 ovarian, 76.6%. Further, the growth in the assay with OVCAR-5 ovarian was 83.9%; in the assay with OVCAR-4 ovarian it was 75.9%; with SK-OV-3 ovarian, 94.6%; with IGROV1 ovarian, 49.8%; with OVCAR-3 ovarian it was 57.7%; with HS 578T breast it was 91.1%. Moreover, the growth in the assay with NCI/ADR-RES ovarian is 75.3%.

Consider `CN(C)CCC(O)(Cc1ccccc1)c1ccccc1` (stereo unspecified), for which the growth is 100% with SK-MEL-2 melanoma; 99.5% in the assay with EKVX NSCLC; 105% in the assay with SN12C renal; 87.8% in the assay with UO-31 renal; 93.8% in the assay on TK-10 renal; 101% in the assay with ACHN renal. Besides, the growth with CAKI-1 renal was 83.6%; with A498 renal, 185%; in the assay on MOLT-4 leukemia, 102%; with SR leukemia it was 102%; with OVCAR-8 ovarian, 105%; in the assay on OVCAR-5 ovarian it was 103%. For the same molecule, the growth with OVCAR-4 ovarian was 110%; with SK-OV-3 ovarian it was 99.6%; with IGROV1 ovarian it was 113%; in the assay on HS 578T breast, 99.8%; in the assay on NCI/ADR-RES ovarian it was 109%.
